From PubChem BioAssay (EPA / NIEHS) come the findings set out here.

The source holds several records for some structures; these can differ, active in one and inactive in another. The source made the active and inactive calls. Rule for the calls: active = hit-call score of the fitted dose curve at least 0.9, where 1 is the maximum; inactive = score below 0.9.

Read-out in test [1]: Vascular endothelial growth factor receptor 2 (Homo sapiens) (UniProt P35968)
Kind of test: BSK_4H_VEGFRII: BioMAP Diversity Plus: 4H Assay for Vascular endothelial growth factor receptor 2 (VEGFR2) Biomarker Activity (AID 2283031).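 For AC50: cell-surface VEGFR2 protein level quantified by ELISA.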 The following applies: primary human endothelial cells (HUVEC); actives raise or lower the signal. A digest of the protocol:
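HUVEC (human primary), 4H system; 24 h post-dose; VEGFRII by ELISA; bidirectional curve fit vs DMSO baseline; gain or loss of signal scored.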

Read-out in test [2]: Human Leukocyte Antigen - DR isotype (HLADR), HLA-DRA (gene 3122)
The experiment in a line: BSK_BE3C_HLADR: BioMAP Diversity Plus: BE3C Assay for Human Leukocyte Antigen - DR isotype (HLADR) Biomarker Activity (AID 2283032). The following applies: primary human bronchial epithelial cells; actives raise or lower the signal. A digest of the protocol:
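BioMAP BE3C format: human bronchial epithelium, 24 h compound treatment, ELISA detection of HLA-DR, with bidirectional analysis relative to DMSO.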

Read-out in test [3]: Vascular cell adhesion molecule 1 (VCAM1), VCAM1 (gene 7412)
The experiment in a line: BSK_4H_VCAM1: BioMAP Diversity Plus: 4H Assay for Vascular cell adhesion molecule 1 (VCAM1) Biomarker Activity (AID 2283033).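 For outcome: cell-surface VCAM-1 protein measured by ELISA.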 As to conditions: primary human endothelial cells (HUVEC); actives raise or lower the signal. A digest of the protocol: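 In this human endothelial (HUVEC) system, biomarker ELISA was run 24 h after compound addition, and total protein in parallel wells was assessed by SRB at 560 nm; DMSO served as negative control.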

Read-out in test [4]: Interferon-gamma inducible Protein 10 (IP10), CXCL10 (gene 3627)
The experiment in a line: BSK_BE3C_IP10: BioMAP Diversity Plus: BE3C Assay for Interferon-gamma inducible Protein 10 (IP10) Biomarker Activity (AID 2283034). The following applies: primary human bronchial epithelial cells; actives raise or lower the signal. A digest of the protocol: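 BE3C cells (human bronchial epithelial, primary); 24 h exposure; ELISA for IP-10; DMSO-referenced bidirectional fit.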

Read-out in test [5]: Monokine induced gamma interferon (MIG), CXCL9 (gene 4283)
Kind of test: BSK_BE3C_MIG: BioMAP Diversity Plus: BE3C Assay for Monokine induced gamma interferon (MIG) Biomarker Activity (AID 2283035). The following applies: primary human bronchial epithelial cells; actives raise or lower the signal. A digest of the protocol:
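ELISA quantified MIG after 24 h exposure of primary bronchial epithelial cultures, analysed in both directions relative to DMSO. Cytotoxicity tracked in parallel cultures by sulforhodamine B staining.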

Read-out in test [6]: Transforming growth factor beta 1 (TGFb1), TGFB1 (gene 7040)
The experiment in a line: BSK_BE3C_TGFb1: BioMAP Diversity Plus: BE3C Assay for Transforming growth factor beta 1 (TGFb1) Biomarker Activity (AID 2283036;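 for outcome: TGF-b1 protein level measured by ELISA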). The following applies: primary human bronchial epithelial cells; actives raise or lower the signal. A digest of the protocol: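 TGF-b1 measured via ELISA, 24 h after chemical dosing of human bronchial epithelial cells (BE3C). Overt cytotoxicity assessed in parallel by SRB (0.1%, TCA-fixed, 560 nm); analysis bidirectional relative to DMSO.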

Read-out in test [7]: Plasminogen activator inhibitor-1 (PAI1), SERPINE1 (gene 5054)
Kind of test: BSK_BE3C_PAI1: BioMAP Diversity Plus: BE3C Assay for Plasminogen activator inhibitor-1 (PAI1) Biomarker Activity (AID 2283037). As to conditions: primary human bronchial epithelial cells; actives raise or lower the signal. A digest of the protocol: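 In this multiplexed primary-cell system, bronchial epithelial cells receive test chemical and are sampled at 24 h. PAI-1 is read by ELISA, with DMSO serving as negative control for bidirectional fitting.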

Read-out in test [8]: urokinase plasminogen activator (uPA), PLAU (gene 5328)
Kind of test: BSK_BE3C_uPA: BioMAP Diversity Plus: BE3C Assay for urokinase plasminogen activator (uPA) Biomarker Activity (AID 2283038).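 Note: uPA protein level quantified by ELISA in cell cultures; uPA read one day after compound addition.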 The following applies: primary human bronchial epithelial cells; actives raise or lower the signal. A digest of the protocol: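 ELISA read-out of uPA in human lung primary bronchial epithelial cultures, 24 h post-dosing. Gain or loss of signal fitted bidirectionally relative to DMSO baseline; cytotoxicity checked in parallel cultures via SRB total protein stain.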

Read-out in test [9]: Urokinase-type plasminogen activator receptor (uPAR), PLAUR (gene 5329)
The experiment in a line: BSK_BE3C_uPAR: BioMAP Diversity Plus: BE3C Assay for Urokinase-type plasminogen activator receptor (uPAR) Biomarker Activity (AID 2283039).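 For outcome: uPAR protein level measured by ELISA on the cells; cells exposed to compound for one day before measurement.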 The following applies: primary human bronchial epithelial cells; actives raise or lower the signal. A digest of the protocol:
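Chemically treated human bronchial epithelial cells (lung primary) are assayed for uPAR by ELISA after 24 h, with data fitted in both directions using DMSO as negative control.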

Read-out in test [10]: Interleukin-6 (IL6), IL6 (gene 3569)
Kind of test: BSK_CASM3C_IL6: BioMAP Diversity Plus: CASM3C Assay for Interleukin-6 (IL6) Biomarker Activity for (AID 2283040). The following applies: primary human coronary artery smooth muscle cells; actives raise or lower the signal.

`S=P(N1CC1)(N1CC1)N1CC1`: the outcome in [1], in [2], in test [3], in test [4], in [5] and in test [6] was inactive. Besides, the result in test [7], in [8], in [9] and in test [10] was inactive.

Consider `OC[C@H]1O[C@@H]2O[C@H]3[C@H](O)[C@@H](O)[C@@H](O[C@H]4[C@H](O)[C@@H](O)[C@@H](O[C@H]5[C@H](O)[C@@H](O)[C@@H](O[C@H]6[C@H](O)[C@@H](O)[C@@H](O[C@H]7[C@H](O)[C@@H](O)[C@@H](O[C@H]1[C@H](O)[C@H]2O)O[C@@H]7CO)O[C@@H]6CO)O[C@@H]5CO)O[C@@H]4CO)O[C@@H]3CO`, for which the result in test [1], in test [2], in [3], in test [4], in [5] and in [6] was inactive. The outcome in test [7], in test [8], in test [9] and in test [10] was inactive.

Take `Cc1nccn1-c1ccc(Sc2cccc(C3(C(N)=O)CCOCC3)c2)cc1`: the result in [1], in test [5], in test [6] and in test [7] was inactive. The AC50 in [2] is 12.8 µM (active); in test [3], 6.37 µM (active); in test [4], 20 µM (active); in test [9], 10.3 µM (active); in test [10] it was 5.2 µM (active).

For `CCCCC(CC)C(=O)OCCOCCOCCOC(=O)C(CC)CCCC` (configuration not stated), the result in [1], in test [2], in [3], in test [4], in [5] and in [7] was inactive. The outcome in [8], in test [9] and in test [10] was inactive.

With `CC(C)CCCCCCOC(=O)C1CCCCC1C(=O)OCCCCCCC(C)C` (configuration not stated), the outcome in test [1], in test [2], in test [3], in [4], in test [5] and in [6] was inactive. Also, the outcome in test [7], in [8], in test [9] and in test [10] was inactive.

For the molecule `C=CN1CCCC1=O`, the result in test [1], in [2], in [3], in test [4], in test [5] and in test [6] was inactive. Besides, the outcome in [7], in [9] and in [10] was inactive.

For the molecule `CCCCCCCCN(C)C`, the result in test [1], in [2], in test [3], in [4], in [5] and in test [7] was inactive. Moreover, the result in test [8], in [9] and in test [10] was inactive.

Consider `CCCCN1C(=O)[C@@H]([C@H](O)C2CCCCC2)NC(=O)C12CCN(Cc1ccc(Oc3ccc(C(=O)O)cc3)cc1)CC2`, for which the outcome in [1], in [2], in [3], in [4], in test [5] and in test [6] was inactive. Moreover, the result in [7], in test [8], in test [9] and in test [10] was inactive.

Regarding `CCCc1ccccc1`, the outcome in test [1], in [2], in test [3], in [4], in test [5] and in [7] was inactive. Moreover, the outcome in test [8], in test [9] and in test [10] was inactive.

As to `NCC(F)(F)C(F)(F)C(F)(F)C(F)(F)F`, the outcome in test [1], in [2], in [3], in [4], in [5] and in [7] was inactive. The result in test [8], in [9] and in test [10] was inactive.

Turning to `O=C1CN(N=Cc2ccc([N+](=O)[O-])o2)C(=O)N1`, the outcome in test [1], in test [2], in test [3], in test [4], in [5] and in test [6] was inactive. For the same molecule, the outcome in [7], in test [9] and in [10] was inactive.

For the molecule `C=CCc1cc(S(=O)(=O)c2ccc(O)c(CC=C)c2)ccc1O`, the AC50 is 20 µM (active) in test [1]; 8.38 µM (active) in test [2]; 32.3 µM (active) in test [3]; 13.4 µM (active) in test [4]; 29.8 µM (active) in [5]; 10.5 µM (active) in test [6]. Moreover, the AC50 is 10.8 µM (active) in test [7] and 15.4 µM (active) in test [9]. The outcome in [10] was inactive.

For the molecule `OCc1c[nH]c2ccccc12`, the outcome in [1], in test [3], in test [5], in test [6], in [9] and in test [10] was inactive. Further, the AC50 was 3.97 µM (active) in test [2], 5.95 µM (active) in test [4] and 0.0716 µM (active) in [7].

`COc1cc(C(C)C)c2c(c1)S(=O)(=O)N(COc1cc(=O)n3cccc(OCCN4CCCCC4)c3n1)C2=O`: the result in [1], in test [5], in test [6], in test [9] and in test [10] was inactive. Besides, the AC50 was 6.88 µM (active) in test [2], 5 µM (active) in [3], 7.41 µM (active) in [4] and 8.4 µM (active) in test [7].

For the molecule `FC(F)C(F)(F)COCC1CO1` (configuration not stated), the outcome in test [1], in test [2], in test [3], in [4], in test [5] and in test [7] was inactive. The outcome in test [9] and in [10] was inactive. Moreover, the AC50 in test [2] was 45.8 µM (active).

Turning to `O=C(O)c1cccc(C(=O)O)c1`, the outcome in test [1], in test [2], in test [3], in test [4], in test [5] and in test [6] was inactive. The result in [7], in test [8], in test [9] and in [10] was inactive.

With `NC(N)=O`, the outcome in [1], in [2], in test [3], in test [4], in test [5] and in test [6] was inactive. Further, the result in test [7], in [8], in test [9] and in [10] was inactive.

Regarding `OCC(CO)(CO)CO`, the result in test [1], in test [2], in test [3], in [4], in [5] and in test [7] was inactive. The result in [8], in test [9] and in test [10] was inactive.

For `OC[C@H]1O[C@@](CO)(O[C@H]2O[C@H](CO)[C@@H](O)[C@H](O)[C@H]2O)[C@@H](O)[C@@H]1O`, the result in test [1], in test [2], in test [3], in test [4], in [5] and in test [6] was inactive. The outcome in test [7], in test [9] and in test [10] was inactive.

For orientation: AC50 means the concentration giving half of the maximal activity seen.
